Measurements from PubChem BioAssay (NCATS).
Records with an inconclusive call do not appear. The source made the active and inactive calls. Unless noted, calls follow the shape of the dose curve; as a rule, active = well fitted curve in the direction sought with a large enough effect; inconclusive = small, poorly fitted or top-dose-only effect, or another doubt; inactive = no such curve, though single readings can be large; an effect the other way counts as inactive or inconclusive.

Columns and labels:
[1] = qHTS for Inhibitors of the Functional Ribonucleoprotein Complex (vRNP) of Lassa (LASV) Arenavirus: LASV Primary Screen - GLuc reporter signal (AID 1347082; calls by dose curve; tested in HEK293 reporter line; also: nearly all actives have a fitted effect of over 60% in size)
[2] = qHTS for Inhibitors of the Functional Ribonucleoprotein Complex (vRNP) of Lassa (LASV) Arenavirus: Viability assay - alamar blue signal for LASV Primary Screen (AID 1347083; calls by dose curve; tested in HEK293 reporter line; also: nearly all actives have a fitted effect of over 80% in size)
[3] = qHTS for Inhibitors of the Functional Ribonucleoprotein Complex (vRNP) of Lymphocytic Choriomeningitis Arenaviruses (LCMV): Viability assay - alamar blue signal for LCMV Primary Screen (AID 1347085; calls by dose curve; tested in HEK293 reporter line; also: nearly all actives have a fitted effect of over 80% in size)
[4] = target: Nucleoprotein (Lymphocytic choriomeningitis virus (strain Armstrong)) (UniProt P09992); test: qHTS for Inhibitors of the Functional Ribonucleoprotein Complex (vRNP) of Lymphocytic Choriomeningitis Arenaviruses (LCMV): LCMV Primary Screen - GLuc reporter signal (AID 1347086; calls by dose curve; also: nearly all actives have a fitted effect of over 70% in size)
[5] = target: Nuclear receptor subfamily 1 group I member 3 (Homo sapiens) (UniProt Q14994); test: Primary qHTS for antagonist of constitutive androstane receptor (CAR) against the NCATS DSHEA and TCM libraries (AID 1794836);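 also: HepG2 cells stably expressing hCAR with CYP2B6 luciferase reporter stimulated by CITCO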
Outline: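 Antagonist mode: CAR reporter luminescence (ONE-Glo) in HepG2-CYP2B6-hCAR cells stimulated with 48 uM CITCO (final) over 24 h at 37 C, compounds titrated; viability read first by CellTiter-Fluor fluorescence.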

CRL-7250 = normal cell line; test: qHTS assay to identify novel small-molecules to repurpose for Merkel cell carcinoma treatment (AID 1296009); details: MCC and control cell lines, CellTiter-Glo viability, 72 h; series mostly up to 92 µM; also: nearly all actives have a fitted effect of over 60% in size
Outline: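 72 hr, 37 degree celsius; NPC 8-pt / MIPE 11-pt dose response; compound pinned in DMSO; CellTiter-Glo, 10 min RT, luminescence; normalized to no-cell and DMSO controls.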

Measured: Potency

Nucleoprotein (Lymphocytic choriomeningitis virus (strain Armstrong)), sequence (P09992 whole entry, looked up): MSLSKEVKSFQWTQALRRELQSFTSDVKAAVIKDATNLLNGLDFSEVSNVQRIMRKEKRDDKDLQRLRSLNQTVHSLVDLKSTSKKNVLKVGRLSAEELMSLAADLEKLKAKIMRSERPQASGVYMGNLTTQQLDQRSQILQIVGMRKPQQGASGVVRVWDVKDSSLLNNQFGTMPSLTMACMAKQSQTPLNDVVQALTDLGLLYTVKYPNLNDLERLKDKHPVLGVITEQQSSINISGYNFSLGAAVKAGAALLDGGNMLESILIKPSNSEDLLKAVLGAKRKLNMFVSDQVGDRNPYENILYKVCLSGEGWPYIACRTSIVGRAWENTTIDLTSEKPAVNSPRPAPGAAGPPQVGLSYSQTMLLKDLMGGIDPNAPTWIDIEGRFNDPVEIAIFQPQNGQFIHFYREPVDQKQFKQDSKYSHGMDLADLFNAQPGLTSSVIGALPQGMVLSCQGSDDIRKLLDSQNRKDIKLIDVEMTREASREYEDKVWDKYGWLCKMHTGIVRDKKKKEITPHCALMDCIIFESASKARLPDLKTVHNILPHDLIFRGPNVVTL
Nuclear receptor subfamily 1 group I member 3 (Homo sapiens), sequence (Q14994 whole entry, looked up): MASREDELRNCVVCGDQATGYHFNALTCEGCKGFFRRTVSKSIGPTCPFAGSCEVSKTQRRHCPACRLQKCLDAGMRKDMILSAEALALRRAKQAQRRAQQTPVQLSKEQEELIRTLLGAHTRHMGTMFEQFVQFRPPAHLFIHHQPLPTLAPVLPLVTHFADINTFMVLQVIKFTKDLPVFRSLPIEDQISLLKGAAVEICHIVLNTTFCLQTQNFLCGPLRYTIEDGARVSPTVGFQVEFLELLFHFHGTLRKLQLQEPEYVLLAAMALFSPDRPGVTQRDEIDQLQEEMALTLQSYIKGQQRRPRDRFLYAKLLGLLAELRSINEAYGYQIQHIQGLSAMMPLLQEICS

COc1cc(O)c2c(c1)C(=O)c1cc(C)cc(O)c1C2=O
inactive: all assays above

Nc1ncnc2c1ncn2[C@@H]1O[C@@H](CO)[C@H](O)[C@H]1O
inactive: [1] | [2] | [4] | CRL-7250
